Reference: PubChem BioAssay (Tox21)
Results filed as inconclusive are left out. Where a call stands in place of a potency, no number is given. Unmarked numbers belong to inactive results. Activity calls are given as the source filed them. Unless noted, calls come from the whole dose curve; as a rule, active = well fitted curve in the direction sought with a large enough effect in the repeat runs; inconclusive = weak or mixed curves; inactive = no such curve, though single readings can be large; an effect the other way counts as inactive or inconclusive.

How the values were obtained:
[1] = qHTS assay to identify small molecule antagonists of the thyroid receptor (TR) signaling pathway - cell viability counter screen (AID 743064); note: nearly all actives have a fitted effect of over 50% in size
Procedure, shortened: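 Compounds were tested on GH3.TRE-Luc cells in the presence of T3 at 1 nM final. Following 23.5 h at 37 °C, cell viability was quantified by CellTiter-Fluor.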

[2] = qHTS assay to identify small molecule antagonists of the thyroid receptor (TR) signaling pathway (AID 743065); note: series mostly up to about 70 µM; nearly all actives have a fitted effect of over 55% in size
Procedure, shortened: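 GH3.TRE-Luc rat pituitary cells carrying two TR response elements driving luciferase were plated for 4 h, given compound plus 1 nM T3 (final), and incubated 23.5 h at 37 C. ONE-Glo luminescence measured reporter inhibition; CellTiter-Fluor fluorescence tracked cytotoxicity.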

[3] = system: thyroid hormone receptor (rat, GH3 cells); assay: qHTS assay to identify small molecule agonists of the thyroid receptor (TR) signaling pathway (AID 743066; calls by dose curve)
[4] = qHTS assay to identify small molecule antagonists of the estrogen receptor alpha (ER-alpha) signaling pathway - cell viability counter screen (AID 743074; calls by dose curve; note: nearly all actives have a fitted effect of over 45% in size)
[5] = qHTS assay to identify small molecule antagonists of the estrogen receptor alpha (ER-alpha) signaling pathway using the BG1 cell line - cell viability counter screen (AID 743081);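 note: compound given together with 17beta-estradiol as the ER stimulus; series mostly up to about 70 µM; nearly all actives have a fitted effect of over 45% in size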
[6] = biological target: Aromatase (Homo sapiens) (UniProt P11511); assay: qHTS assay to identify aromatase inhibitors (AID 743083); note: series mostly up to about 70 µM; nearly all actives have a fitted effect of over 55% in size
[7] = qHTS assay to identify aromatase inhibitors - cell viability counter screen (AID 743084);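 note: cells stimulated with testosterone during compound exposure; nearly all actives have a fitted effect of over 55% in size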
[8] = biological target: Aryl hydrocarbon receptor (Homo sapiens) (UniProt P35869); assay: qHTS assay to identify small molecule that activate the aryl hydrocarbon receptor (AhR) signaling pathway (AID 743085); note: nearly all actives have a fitted effect of over 15% in size; note: potency is the fitted concentration of half-maximal effect;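 for activation: HG2L7.5c1 human HepG2 liver cells with stably integrated DRE-driven firefly reporter; series mostly up to about 70 µM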
Procedure, shortened: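 24 h compound exposure, 37C, HepG2-derived HG2L7.5c1 cells with DRE-responsive luciferase. Readouts: fluorescence viability, then luminescence at room temperature after 30 min.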

[9] = biological target: Peroxisome proliferator-activated receptor gamma (Homo sapiens) (UniProt P37231); assay: qHTS assay to identify small molecule agonists of the peroxisome proliferator-activated receptor gamma (PPARg) signaling pathway (AID 743094; active = well fitted activation curve with a large enough effect in the signal ratio in the repeat runs, not every such curve was filed as active; the % refers to the signal ratio)
Procedure, shortened: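 Quantitative HTS agonist mode: stable HEK293H line with UAS-beta-lactamase reporter under PPARg control, 17 h compound exposure at 37C, fluorescence after 1 h FRET substrate loading at room temperature.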

[10] = biological target: Peroxisome proliferator-activated receptor gamma (Homo sapiens) (UniProt P37231); assay: qHTS assay to identify small molecule antagonists of the peroxisome proliferator-activated receptor gamma (PPARg) signaling pathway (AID 743191; calls by dose curve; note: series mostly up to about 63 µM; nearly all actives have a fitted effect of over 30% in size)
Procedure, shortened: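 GeneBLAzer PPARg UAS-bla HEK293H cells carrying a UAS-driven beta-lactamase reporter were plated at 3000 cells/well, preincubated 5 h at 37C, then given compound for 17 h at 37C; LiveBLAzer B/G FRET substrate was read after 1 h at room temperature.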

[11] = qHTS assay to identify small molecule antagonists of the peroxisome proliferator-activated receptor gamma (PPARg) signaling pathway - cell viability counter screen (AID 743194); note: nearly all actives have a fitted effect of over 55% in size
Procedure, shortened: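 PPARg-UAS-bla HEK293H cells were plated, rested 5 h at 37 C, then treated with compounds plus rosiglitazone (50 nM final) for 17 h at 37 C; viability was then read by CellTiter-Glo luminescence after 30 min at room temperature.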

[12] = qHTS assay for small molecule agonists of the antioxidant response element (ARE) signaling pathway (AID 743202; active = well fitted activation curve with a large enough effect in the signal ratio in the repeat runs, not every such curve was filed as active; the % refers to the signal ratio)
Procedure, shortened: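 Read-out: LiveBLAzer B/G FRET substrate fluorescence after 2 h at room temperature, following 16 h compound treatment at 37 C of HepG2 cells carrying an ARE-driven beta-lactamase reporter.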

[13] = qHTS assay for small molecule agonists of the antioxidant response element (ARE) signaling pathway - cell viability counter screen (AID 743203; calls by dose curve; note: nearly all actives have a fitted effect of over 55% in size)
Procedure, shortened: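 Seeded at 2,000 cells/well, ARE-bla HepG2 cells were incubated 5 hrs before compound addition. After 16 hrs of treatment at 37C with 5% CO2, CellTiter-Glo reagent was added and luminescence read 30 min later.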

[14] = qHTS assay for small molecule activators of the heat shock response signaling pathway - cell viability counter screen (AID 743209); note: nearly all actives have a fitted effect of over 50% in size
Procedure, shortened: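 First, HSE-bla HeLa cells were seeded at 1500 cells/well and kept overnight at 37 C. Next, compounds were pinned in and incubated 5 h. After the FRET substrate step, CellTiter-Glo was added and luminescence read 30 min later.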

[15] = qHTS assay for small molecule activators of the heat shock response signaling pathway (AID 743210; active = well fitted activation curve with a large enough effect in the signal ratio in the repeat runs, with a control signal flat, not every such curve was filed as active; the % refers to the signal ratio; note: series mostly up to about 63 µM)
Procedure, shortened: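 HSE-bla HeLa cells (beta-lactamase reporter under heat shock response elements) were exposed to compounds for 5 h at 37 C, then loaded with LiveBLAzer B/G FRET substrate for 2.5 h at room temperature before fluorescence reading.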

[16] = qHTS assay to identify small molecule that activate the aryl hydrocarbon receptor (AhR) signaling pathway - cell viability counter screen (AID 743086);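 note: HepG2 liver cells carrying the AhR DRE luciferase reporter; series mostly up to about 70 µM; nearly all actives have a fitted effect of over 45% in size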
Procedure, shortened: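 HepG2-AhR-luc (HG2L7.5c1) cells, 4000/well, were preincubated 5 h at 37C, exposed to compound in qHTS format for 24 hr at 37C, then given CellTiter-Fluor for 30 min; viability was read as fluorescence in the reporter wells.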

[17] = biological target: Estrogen receptor (Homo sapiens) (UniProt P03372); assay: qHTS assay to identify small molecule antagonists of the estrogen receptor alpha (ER-alpha) signaling pathway (AID 743069; active = well fitted curve in the direction sought with a large enough effect in the signal ratio in the repeat runs, not every such curve was filed as active; the % refers to the signal ratio)
Procedure, shortened: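 HEK293 cells stably carrying an ER-alpha-UAS-bla beta-lactamase reporter were pre-cultured overnight in 2% charcoal-stripped FBS medium. Test compounds in DMSO were added together with 17beta-estradiol for 18 hr at 37C. Read-out was fluorescence after 2 hr with LiveBLAzer B/G FRET substrate at room temperature.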

[18] = biological target: Estrogen receptor (Homo sapiens) (UniProt P03372); assay: qHTS assay to identify small molecule agonists of the estrogen receptor alpha (ER-alpha) signaling pathway (AID 743075; calls by dose curve)
[19] = biological target: Estrogen receptor (Homo sapiens) (UniProt P03372); assay: qHTS assay to identify small molecule agonists of the estrogen receptor alpha (ER-alpha) signaling pathway using the BG1 cell line (AID 743079); note: nearly all actives have a fitted effect of over 20% in size
[20] = qHTS assay to identify small molecule antagonists of the estrogen receptor alpha (ER-alpha) signaling pathway using the BG1 cell line (AID 743080; calls by dose curve;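 note: BG1 cells stimulated with 17beta-estradiol alongside compound; series mostly up to about 70 µM; nearly all actives have a fitted effect of over 25% in size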)
Procedure, shortened: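 BG1Luc4E2, endogenous ER-alpha, 4xERE-luc; 5 d charcoal-stripped FBS, phenol red free; 24 h plating; cpd + 17beta-estradiol 21.5 h, 37 C/5% CO2; CellTiter-Fluor viability 30 min, then ONE-Glo luciferase 30 min RT.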

Peroxisome proliferator-activated receptor gamma (Homo sapiens), sequence (P37231 whole entry, looked up): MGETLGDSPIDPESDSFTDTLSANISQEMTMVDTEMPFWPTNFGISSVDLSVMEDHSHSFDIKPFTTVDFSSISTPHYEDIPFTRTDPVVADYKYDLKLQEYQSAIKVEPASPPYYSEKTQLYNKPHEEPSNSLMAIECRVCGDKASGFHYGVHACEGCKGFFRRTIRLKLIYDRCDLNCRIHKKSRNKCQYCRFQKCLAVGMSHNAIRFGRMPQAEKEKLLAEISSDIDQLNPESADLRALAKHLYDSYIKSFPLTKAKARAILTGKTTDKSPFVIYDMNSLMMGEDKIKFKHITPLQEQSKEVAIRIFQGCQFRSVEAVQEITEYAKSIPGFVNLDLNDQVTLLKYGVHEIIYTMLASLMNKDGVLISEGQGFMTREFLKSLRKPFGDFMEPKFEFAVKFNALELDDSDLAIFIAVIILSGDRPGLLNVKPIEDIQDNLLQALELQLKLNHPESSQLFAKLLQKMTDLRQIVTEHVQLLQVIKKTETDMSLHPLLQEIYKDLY
Aromatase (Homo sapiens), sequence (P11511 whole entry, looked up): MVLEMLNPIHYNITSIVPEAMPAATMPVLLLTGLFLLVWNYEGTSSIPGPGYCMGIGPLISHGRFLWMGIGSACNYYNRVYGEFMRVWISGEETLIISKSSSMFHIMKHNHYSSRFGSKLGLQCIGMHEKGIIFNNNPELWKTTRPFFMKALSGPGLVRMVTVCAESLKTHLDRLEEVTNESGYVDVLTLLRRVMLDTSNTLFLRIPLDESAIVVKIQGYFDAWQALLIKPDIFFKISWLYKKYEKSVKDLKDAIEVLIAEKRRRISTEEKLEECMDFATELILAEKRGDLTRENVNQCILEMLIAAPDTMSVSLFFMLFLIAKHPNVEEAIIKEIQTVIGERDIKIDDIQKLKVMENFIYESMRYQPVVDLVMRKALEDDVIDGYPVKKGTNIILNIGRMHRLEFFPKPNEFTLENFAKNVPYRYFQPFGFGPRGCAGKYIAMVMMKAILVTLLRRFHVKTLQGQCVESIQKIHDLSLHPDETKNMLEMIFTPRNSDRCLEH
Estrogen receptor (Homo sapiens), sequence (P03372 whole entry, looked up): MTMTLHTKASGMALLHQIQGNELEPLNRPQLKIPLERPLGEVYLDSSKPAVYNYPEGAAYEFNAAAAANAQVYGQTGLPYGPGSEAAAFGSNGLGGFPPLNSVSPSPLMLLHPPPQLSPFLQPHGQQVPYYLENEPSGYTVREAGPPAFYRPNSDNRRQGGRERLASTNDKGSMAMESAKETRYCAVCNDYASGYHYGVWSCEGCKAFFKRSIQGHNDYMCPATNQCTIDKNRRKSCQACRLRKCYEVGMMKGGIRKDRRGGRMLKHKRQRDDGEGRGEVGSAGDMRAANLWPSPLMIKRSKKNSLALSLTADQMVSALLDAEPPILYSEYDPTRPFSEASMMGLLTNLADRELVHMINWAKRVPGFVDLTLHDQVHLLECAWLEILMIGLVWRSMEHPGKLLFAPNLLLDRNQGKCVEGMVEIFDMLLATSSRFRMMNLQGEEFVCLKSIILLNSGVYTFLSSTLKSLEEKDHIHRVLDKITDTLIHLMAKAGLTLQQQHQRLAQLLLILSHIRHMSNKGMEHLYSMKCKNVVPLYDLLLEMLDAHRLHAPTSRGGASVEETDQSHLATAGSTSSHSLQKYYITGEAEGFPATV
Aryl hydrocarbon receptor (Homo sapiens), sequence (P35869 whole entry, looked up): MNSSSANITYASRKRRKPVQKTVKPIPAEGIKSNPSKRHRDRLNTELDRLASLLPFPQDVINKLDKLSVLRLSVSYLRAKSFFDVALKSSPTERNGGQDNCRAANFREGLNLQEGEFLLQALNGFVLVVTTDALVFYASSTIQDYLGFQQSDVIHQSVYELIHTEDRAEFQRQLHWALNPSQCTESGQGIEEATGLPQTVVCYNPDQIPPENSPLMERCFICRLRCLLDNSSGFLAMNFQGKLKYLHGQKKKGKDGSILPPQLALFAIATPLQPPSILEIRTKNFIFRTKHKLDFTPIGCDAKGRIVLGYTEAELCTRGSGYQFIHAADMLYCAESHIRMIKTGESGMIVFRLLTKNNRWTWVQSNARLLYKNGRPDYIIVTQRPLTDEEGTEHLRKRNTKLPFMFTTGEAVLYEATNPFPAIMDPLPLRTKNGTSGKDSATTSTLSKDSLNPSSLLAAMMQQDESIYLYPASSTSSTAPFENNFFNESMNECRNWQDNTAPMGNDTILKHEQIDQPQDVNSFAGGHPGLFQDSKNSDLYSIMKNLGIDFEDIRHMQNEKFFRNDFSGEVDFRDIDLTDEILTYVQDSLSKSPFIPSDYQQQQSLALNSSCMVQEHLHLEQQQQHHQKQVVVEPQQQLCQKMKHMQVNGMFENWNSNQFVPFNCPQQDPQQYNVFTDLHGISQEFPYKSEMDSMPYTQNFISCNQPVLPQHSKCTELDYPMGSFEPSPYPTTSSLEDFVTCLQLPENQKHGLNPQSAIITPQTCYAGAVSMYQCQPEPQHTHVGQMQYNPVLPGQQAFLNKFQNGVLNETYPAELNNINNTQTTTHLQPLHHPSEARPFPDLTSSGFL

Row | SMILES | Potency [1] | Potency [2] | outcome [3] | Potency [4] | outcome [5] | outcome [6] | Potency [7] | Potency [8] | Potency [9] | Potency [10] | outcome [11] | Potency [12] | outcome [13] | outcome [14] | outcome [15] | Potency [16] | Potency [17] | Potency [18] | Potency [19] | Potency [20]
1 | CCOc1ccccc1OCC | inactive | inactive | inactive | inactive | inactive | inactive | inactive | inactive | inactive | inactive | inactive | inactive | inactive | inactive | inactive | – | – | – | – | –
2 | NC(=O)N[C@@H](CCC(=O)O)C(=O)O | inactive | inactive | inactive | inactive | inactive | – | – | – | – | – | inactive | inactive | inactive | inactive | inactive | inactive | – | – | – | –
3 | C[N+]12CCC(CC1)C(OC(=O)C(O)(c1ccccc1)c1ccccc1)C2 (stereo not drawn) | inactive | inactive | inactive | inactive | inactive | – | inactive | – | – | inactive | inactive | – | inactive | inactive | – | inactive | – | – | – | –
4 | O=S(=O)(O)c1cccc2ccccc12 | inactive | inactive | inactive | inactive | inactive | inactive | – | – | inactive | inactive | inactive | – | inactive | inactive | inactive | inactive | – | – | – | –
5 | CCN1CCOCC1 | inactive | inactive | inactive | inactive | inactive | inactive | inactive | – | inactive | – | inactive | inactive | inactive | inactive | inactive | inactive | – | – | – | –
6 | C=C(C)C(=O)OCCOCCOCCOCCOC(=O)C(=C)C | inactive | inactive | inactive | inactive | inactive | inactive | inactive | inactive | – | – | – | – | inactive | inactive | inactive | inactive | – | – | – | –
7 | CC(C)NNC(=O)c1ccncc1 | inactive | inactive | inactive | inactive | inactive | inactive | inactive | – | inactive | inactive | inactive | – | inactive | inactive | inactive | inactive | – | – | – | –
8 | C=C(C)C(=O)OCC1CCCO1 (stereo not drawn) | inactive | inactive | inactive | inactive | inactive | – | – | – | – | – | inactive | inactive | inactive | inactive | inactive | inactive | – | – | – | –
9 | c1ccc2sc(SN3CCOCC3)nc2c1 | inactive | inactive | inactive | inactive | inactive | inactive | inactive | 23.7 µM (active) | – | inactive | inactive | inactive | inactive | inactive | inactive | inactive | – | – | – | –
10 | C[N+]1(CC2COC(c3ccccc3)(c3ccccc3)O2)CCCCC1 (stereo not drawn) | inactive | inactive | inactive | inactive | inactive | inactive | inactive | inactive | – | – | inactive | inactive | inactive | inactive | inactive | inactive | – | – | – | –
11 | CO/N=C(\C(=O)N[C@@H]1C(=O)N2C(C(=O)O)=C(CSc3nc(=O)c(O)nn3C)CS[C@H]12)c1csc(N)n1 | inactive | – | inactive | inactive | inactive | inactive | inactive | – | inactive | inactive | inactive | inactive | inactive | – | – | – | inactive | inactive | – | –
12 | C[C@@H]1C[C@H]2[C@@H]3C[C@H](F)C4=CC(=O)C(Cl)=C[C@]4(C)[C@@]3(F)[C@@H](O)C[C@]2(C)[C@@]1(O)C(=O)CO | inactive | – | inactive | inactive | inactive | inactive | inactive | inactive | inactive | – | inactive | inactive | inactive | inactive | – | inactive | – | inactive | inactive | –
13 | CC(C)C(=O)OC(=O)C(C)C | inactive | inactive | inactive | inactive | inactive | – | – | – | – | – | – | inactive | inactive | inactive | inactive | inactive | – | – | – | –
14 | CCOCC(C)O (stereo not drawn) | inactive | – | – | inactive | inactive | inactive | inactive | inactive | inactive | inactive | inactive | inactive | inactive | inactive | inactive | – | inactive | inactive | inactive | inactive
15 | Cc1c(N)c(=O)n(-c2ccccc2)n1C | inactive | inactive | inactive | inactive | – | inactive | inactive | – | – | – | inactive | – | inactive | inactive | inactive | inactive | – | – | – | –
16 | N[C@@H](CCC(=O)O)C(=O)O | inactive | – | inactive | inactive | inactive | inactive | inactive | inactive | inactive | inactive | inactive | inactive | inactive | inactive | – | – | inactive | inactive | inactive | inactive
